From PubChem BioAssay (Tox21) come the findings set out here.

Assay [1] addresses Cytochrome P450 2C19 (Homo sapiens) (UniProt P33261). In words: Cytochrome P450 Family 2 Subfamily C Member 19 (CYP2C19) small molecule antagonists: luciferase reporter qHTS assay (AID 1671197). Also: nearly all actives have a fitted effect of over 65% in size. As to activity change, negative = inhibition: series mostly up to about 120 µM. Summed up:
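Inhibition of CYP2C19 was scored from loss of luminescence in a P450-Glo proluciferin substrate assay, NADPH-started and run 1 h at 37C, with ketoconazole as positive control.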
For orientation: Reporter assays use an easily measured gene product as a stand-in for the process of interest.

In assay [2] the target is Cytochrome P450 2C9 (Homo sapiens) (UniProt P11712). The assay can be described thus: Cytochrome P450 Family 2 Subfamily C Member 9 (CYP2C9) small molecule antagonists: luciferase reporter qHTS assay (AID 1671198). Also: nearly all actives have a fitted effect of over 50% in size. As to activity change, negative = inhibition: series mostly up to about 120 µM. Summed up: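 Enzyme-substrate mix preincubated with compound 10 min at room temperature; reaction started with NADPH regeneration solution, 1 h 37C. Luminescent luciferin product read after 20 min detection reagent.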

Assay [3] deals with Cytochrome P450 1A2 (Homo sapiens) (UniProt P05177). The assay can be described thus: Cytochrome P450 Family 1 Subfamily A Member 2 (CYP1A2) small molecule antagonists: luciferase reporter qHTS assay (AID 1671199). Also: nearly all actives have a fitted effect of over 50% in size. As to activity change, negative = inhibition: series mostly up to about 120 µM. The method, boiled down: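 Signal from luciferin formed by CYP1A2 from a proluciferin substrate is read as luminescence, expressed in relative luminescence units. Compounds sit with enzyme 10 min, NADPH-driven reaction runs 1 h, all at room temperature.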

Assay [4] concerns the target Voltage-gated inwardly rectifying potassium channel KCNH2 (Homo sapiens) (UniProt Q12809). In words: Human Ether-a-go-go-Related Gene (hERG) channel small molecule antagonists: fluorescence cell-based qHTS assay (AID 1671200). Also: nearly all actives have a fitted effect of over 50% in size.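 As to activity change, negative = inhibition: hERG-expressing U2OS cells given a thallium stimulus after FluxOR II dye loading; series mostly up to about 77 µM.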 The method, boiled down:
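In this thallium-flux screen, overnight-cultured U2OS cells bearing the channel are dye-loaded in darkness for an hour, rested 10 min at room temperature, and then monitored kinetically at 480/540 nm for two minutes post-stimulus.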
Background: hERG is a cardiac potassium channel; its block is linked to QT prolongation.

In assay [5] the target is Cytochrome P450 3A4 (Homo sapiens) (UniProt P08684). The assay can be described thus: Cytochrome P450 Family 3 Subfamily A Member 4 (CYP3A4) small molecule antagonists: luciferase reporter qHTS assay (AID 1671201). Also: nearly all actives have a fitted effect of over 50% in size. As to activity change, negative = inhibition: series mostly up to about 120 µM. Summed up:
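CYP3A4 activity was followed with a P450-Glo proluciferin substrate. Test compounds in DMSO were preincubated 10 min; NADPH regeneration then ran 1 h, and light output was read 20 min after detection reagent.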

“And” between values parts separate entries of the source, which are not always exact repeats. Equal entries are not always repeated. Inconclusive results are not listed. A number with no mark means an inactive call. The source made the active and inactive calls. Calls follow the shape of the dose curve; as a rule, active = well fitted curve in the direction sought with a large enough effect in the repeat runs; inconclusive = weak or mixed curves; inactive = no such curve, though single readings can be large; an effect the other way counts as inactive or inconclusive.
% is scaled to controls: 0 for no effect and ±100 for the full control effect; potency is read from the fitted curve at half-maximal effect.

Cytochrome P450 2C19 (Homo sapiens), sequence (P33261 whole entry, looked up): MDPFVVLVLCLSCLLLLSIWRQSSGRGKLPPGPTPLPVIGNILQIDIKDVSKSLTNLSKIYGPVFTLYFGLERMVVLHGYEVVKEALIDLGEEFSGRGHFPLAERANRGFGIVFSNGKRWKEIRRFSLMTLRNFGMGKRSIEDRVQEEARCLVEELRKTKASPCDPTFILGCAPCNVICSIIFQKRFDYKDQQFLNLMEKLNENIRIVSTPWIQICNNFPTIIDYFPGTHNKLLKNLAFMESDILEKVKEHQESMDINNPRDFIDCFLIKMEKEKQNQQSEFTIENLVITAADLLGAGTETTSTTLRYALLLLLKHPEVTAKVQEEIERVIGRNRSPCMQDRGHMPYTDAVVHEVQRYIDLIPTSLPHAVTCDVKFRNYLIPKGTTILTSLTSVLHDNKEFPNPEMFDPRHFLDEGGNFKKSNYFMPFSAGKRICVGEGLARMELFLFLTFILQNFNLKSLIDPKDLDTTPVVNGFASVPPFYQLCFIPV
Voltage-gated inwardly rectifying potassium channel KCNH2 (Homo sapiens), sequence (Q12809 whole entry, looked up): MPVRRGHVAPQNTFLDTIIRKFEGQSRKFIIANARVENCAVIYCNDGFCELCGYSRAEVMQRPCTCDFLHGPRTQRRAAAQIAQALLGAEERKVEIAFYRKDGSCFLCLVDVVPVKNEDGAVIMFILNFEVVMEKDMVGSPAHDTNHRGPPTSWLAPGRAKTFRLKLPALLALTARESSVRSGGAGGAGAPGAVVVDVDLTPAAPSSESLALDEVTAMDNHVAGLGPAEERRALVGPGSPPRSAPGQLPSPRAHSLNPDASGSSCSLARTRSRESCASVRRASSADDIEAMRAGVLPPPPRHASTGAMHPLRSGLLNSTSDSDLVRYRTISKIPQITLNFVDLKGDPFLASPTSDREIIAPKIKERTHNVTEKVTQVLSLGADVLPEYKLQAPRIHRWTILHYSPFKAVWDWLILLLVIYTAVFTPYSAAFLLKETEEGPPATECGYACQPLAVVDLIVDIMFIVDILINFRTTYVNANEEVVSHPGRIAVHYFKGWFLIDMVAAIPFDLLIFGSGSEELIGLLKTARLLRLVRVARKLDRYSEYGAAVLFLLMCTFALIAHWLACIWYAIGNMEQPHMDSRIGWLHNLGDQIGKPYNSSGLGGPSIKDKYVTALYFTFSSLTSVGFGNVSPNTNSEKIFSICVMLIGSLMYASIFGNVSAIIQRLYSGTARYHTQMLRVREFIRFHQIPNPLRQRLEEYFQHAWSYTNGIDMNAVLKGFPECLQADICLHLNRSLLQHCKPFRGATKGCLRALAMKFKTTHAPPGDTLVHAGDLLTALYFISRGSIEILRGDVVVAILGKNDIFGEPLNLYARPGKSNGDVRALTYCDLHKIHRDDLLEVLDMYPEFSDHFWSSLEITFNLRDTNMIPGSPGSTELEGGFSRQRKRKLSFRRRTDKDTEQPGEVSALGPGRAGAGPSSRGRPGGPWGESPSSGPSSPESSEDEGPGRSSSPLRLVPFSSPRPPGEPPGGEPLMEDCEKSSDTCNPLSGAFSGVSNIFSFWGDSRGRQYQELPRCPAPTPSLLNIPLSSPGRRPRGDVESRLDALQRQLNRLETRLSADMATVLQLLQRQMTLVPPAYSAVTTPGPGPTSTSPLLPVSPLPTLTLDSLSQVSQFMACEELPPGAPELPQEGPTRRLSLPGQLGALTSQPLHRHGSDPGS
Cytochrome P450 3A4 (Homo sapiens), sequence (P08684 whole entry, looked up): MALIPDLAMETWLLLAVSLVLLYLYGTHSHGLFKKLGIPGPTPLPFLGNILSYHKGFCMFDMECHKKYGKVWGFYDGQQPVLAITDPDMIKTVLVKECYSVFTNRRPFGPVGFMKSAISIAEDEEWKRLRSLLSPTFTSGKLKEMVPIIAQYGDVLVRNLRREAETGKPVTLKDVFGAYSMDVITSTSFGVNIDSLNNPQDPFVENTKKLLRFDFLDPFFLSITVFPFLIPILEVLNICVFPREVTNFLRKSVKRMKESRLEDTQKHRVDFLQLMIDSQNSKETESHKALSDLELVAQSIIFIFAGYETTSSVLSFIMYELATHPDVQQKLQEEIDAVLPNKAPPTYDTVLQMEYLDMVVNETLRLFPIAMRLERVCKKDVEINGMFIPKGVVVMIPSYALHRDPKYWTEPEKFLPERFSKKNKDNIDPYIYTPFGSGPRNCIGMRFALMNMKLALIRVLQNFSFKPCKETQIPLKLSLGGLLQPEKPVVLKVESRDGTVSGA
Cytochrome P450 1A2 (Homo sapiens), sequence (P05177 whole entry, looked up): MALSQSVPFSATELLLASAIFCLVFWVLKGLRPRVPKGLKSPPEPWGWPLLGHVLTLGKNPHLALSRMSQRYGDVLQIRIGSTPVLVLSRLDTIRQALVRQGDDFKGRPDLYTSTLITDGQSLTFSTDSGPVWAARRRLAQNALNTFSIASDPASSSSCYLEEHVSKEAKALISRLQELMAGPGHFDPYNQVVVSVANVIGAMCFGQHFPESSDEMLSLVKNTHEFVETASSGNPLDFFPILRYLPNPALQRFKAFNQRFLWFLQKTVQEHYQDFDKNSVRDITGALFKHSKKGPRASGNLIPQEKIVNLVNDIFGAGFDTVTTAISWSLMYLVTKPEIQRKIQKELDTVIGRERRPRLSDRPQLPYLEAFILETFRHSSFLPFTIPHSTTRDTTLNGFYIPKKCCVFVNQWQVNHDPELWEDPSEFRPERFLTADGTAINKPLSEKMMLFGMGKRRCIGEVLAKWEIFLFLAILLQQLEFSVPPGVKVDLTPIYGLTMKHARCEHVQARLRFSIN
Cytochrome P450 2C9 (Homo sapiens), sequence (P11712 whole entry, looked up): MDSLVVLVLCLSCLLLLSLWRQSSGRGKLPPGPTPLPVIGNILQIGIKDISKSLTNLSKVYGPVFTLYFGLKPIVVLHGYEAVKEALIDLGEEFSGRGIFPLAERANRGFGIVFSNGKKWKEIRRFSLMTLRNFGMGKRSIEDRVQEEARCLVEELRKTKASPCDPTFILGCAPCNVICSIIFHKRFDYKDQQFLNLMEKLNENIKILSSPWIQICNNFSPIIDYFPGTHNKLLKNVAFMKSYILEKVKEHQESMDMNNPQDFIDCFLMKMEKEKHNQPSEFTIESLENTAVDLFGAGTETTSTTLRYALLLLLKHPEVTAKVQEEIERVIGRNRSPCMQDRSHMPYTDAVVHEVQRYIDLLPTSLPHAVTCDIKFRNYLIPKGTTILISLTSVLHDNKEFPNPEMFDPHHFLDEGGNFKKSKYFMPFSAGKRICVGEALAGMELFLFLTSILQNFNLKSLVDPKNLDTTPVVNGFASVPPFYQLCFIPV

Regarding `O=C(c1ccc(O)cc1O)c1ccc(O)cc1O`, the Potency in assay [1] is 28.3 µM (active) and 22.4 µM (active); in assay [3], 12.6 µM (active) and 11.2 µM (active); in assay [5], 5.03 µM (active) and 8.94 µM (active). The Potency entry in assay [2] and in assay [4] was “inactive” each time.
For `CCCCCCCCNC(C)C(O)c1ccc(SC(C)C)cc1` (configuration not stated), the Potency was 19.5 µM (active) in assay [1], 30.9 µM (active) in assay [2] and 0.268 µM (active) in assay [4].
For `CCCCC(CC)COP(=O)(O)OCC(CC)CCCC` (configuration not stated), the Potency is 31.8 µM (active) and 31.7 µM (active) in assay [1]; 22.5 µM (active) and 17.8 µM (active) in assay [2]. In addition, the Potency result in assay [3], in assay [4] and in assay [5] was “inactive” each time.
Regarding `CC(C)(C)C1CCC(CC2=C(O)c3ccccc3C(=O)C2=O)CC1` (configuration not stated), the Potency result in assay [1], in assay [3], in assay [4] and in assay [5] was “inactive” in each case. In assay [2], the Potency is 1.95 µM (active).
Take `CCC(Cl)C(Cl)C(Cl)CC(Cl)C(Cl)C(C)Cl` (configuration not stated): the Potency in assay [1] was 1.26 µM (active); in assay [2], 7.96 µM (active); in assay [3], 35.6 µM (active). Further, the Potency entry in assay [5] was “inactive”.
Regarding `C=C(C)C(=O)OCC(O)COc1ccc(C(C)(C)c2ccc(OCC(O)COC(=O)C(=C)C)cc2)cc1` (configuration not stated), the Potency is 7.1 µM (active) in assay [1] and 3.99 µM (active) in assay [2]. The Potency result in assay [4] is “inactive”.
On to `O=C(OCC(COC(=O)c1ccccc1)(COC(=O)c1ccccc1)COC(=O)c1ccccc1)c1ccccc1`, for which the Potency in assay [1] is 3.55 µM (active); in assay [2], 5.63 µM (active). The Potency entry in assay [3], in assay [4] and in assay [5] was “inactive” each time.
`O=C(Nc1ccc(Oc2ccc(Cl)cc2)c(Cl)c1)c1cc(I)cc(I)c1O`: the Potency result in assay [1], in assay [3], in assay [4] and in assay [5] was “inactive” in each case. In addition, in assay [2], the Potency is 38.9 µM (active).
As to `[O-][n+]1ccccc1SSc1cccc[n+]1[O-]`, the Potency was 0.536 µM (active) in assay [1], 1.51 µM (active) in assay [2] and 2.81 µM (active) in assay [3]. For the same molecule, the values for the activity change, negative = inhibition in assay [4] and in assay [5] were 14% [at 15.8 µM] and 7.02% [at 23.6 µM], respectively.
With `CCCC(c1cc(C(C)(C)C)c(O)cc1C)c1cc(C(C)(C)C)c(O)cc1C`, the Potency in assay [1] was 9.05 µM (active); in assay [2] it was 3.6 µM (active). The Potency entry in assay [4] was “inactive”.
Turning to `CCN(Cc1cccnc1)C(=O)c1cccc(Cl)c1[C@]1(C)C(=O)N(Cc2ccc(OC)cc2OC)c2ccc(Cl)cc21`, the Potency in assay [1] was 1.32 µM (active); in assay [2], 1.87 µM (active); in assay [5] it was 0.132 µM (active). Moreover, in assay [3], the Potency entry was “inactive”.
`C=CC(=O)OCCn1c(=O)n(CCOC(=O)C=C)c(=O)n(CCOC(=O)C=C)c1=O`: the Potency is 2.83 µM (active) in assay [1], 35.6 µM (active) in assay [2], 39.9 µM (active) in assay [3] and 0.2 µM (active) in assay [5]. Besides, the Potency result in assay [4] was “inactive”.
Turning to `CCCCCCCCS(=O)C(C)Cc1ccc2c(c1)OCO2` (configuration not stated), the Potency in assay [1] was 40.7 µM (active); in assay [2] it was 1.62 µM (active); in assay [3] it was 28.8 µM (active); in assay [4], 35.4 µM (active); in assay [5], 5.75 µM (active).
Regarding `CCCC(C)c1ccccc1O` (configuration not stated), the Potency entry in assay [1] and in assay [4] was “inactive” each time. In addition, the Potency in assay [2] is 35.6 µM (active).
With `Cc1cc(O)c(C(C)(C)C)cc1C(C)(C)C`, the Potency in assay [1] was 17.8 µM (active); in assay [2], 28.3 µM (active); in assay [3] it was 35.6 µM (active); in assay [5] it was 31.7 µM (active).
In the same order, the values of `CC/C(=C(\c1ccc(O)cc1)c1ccc(OCCN(C)C)cc1)c1ccccc1` are 44.9 µM (active), 71.2 µM (active), “inactive” and 12.7 µM (active).
Turning to `CCCCCCCCCCn1cc[n+](CCCCCCCCCC)c1C`, the Potency in assay [1] was 35.6 µM (active); in assay [2], 40 µM (active); in assay [3], 71.1 µM (active); in assay [4] it was 0.49 µM (active); in assay [5], 31.8 µM (active).
Regarding `CSc1cnc(C)cn1`, the Potency entry in assay [1], in assay [2], in assay [4] and in assay [5] was “inactive” throughout.
For `NC(=O)CC[C@@H]1NC(=O)[C@H](Cc2ccccc2)NC(=O)[C@H](Cc2ccc(O)cc2)NC(=O)CCSSC[C@@H](C(=O)N2CCC[C@H]2C(=O)N[C@@H](CCCN=C(N)N)C(=O)NCC(N)=O)NC(=O)[C@H](CC(N)=O)NC1=O`, the Potency result in assay [1], in assay [2], in assay [4] and in assay [5] was “inactive” throughout.
Consider `CN(C/C=C/C#CC(C)(C)C)Cc1cccc2ccccc12`, for which the Potency in assay [1] and in assay [3] was 17.4 µM (active) in each case.
For `CSc1ccc2c(c1)C(N1CCN(C)CC1)Cc1ccccc1S2` (configuration not stated), the Potency in assay [1] is 34.7 µM (active); in assay [4], 1.07 µM (active). Further, the Potency result in assay [3] is “inactive”.
For `CCOC(=O)O[C@]1(C(=O)OCCl)CC[C@H]2[C@@H]3CCC4=CC(=O)C=C[C@]4(C)[C@H]3[C@@H](O)C[C@@]21C`, the Potency result in assay [1], in assay [3] and in assay [4] was “inactive” in each case.
Take `O=C(O)c1cc(O)c2c(c1)C(=O)c1cccc(O)c1C2=O`: the Potency entry in assay [1] and in assay [4] was “inactive” each time. The Potency in assay [3] is 36.7 µM (active).
Turning to `CCCCCCCCCCCC(=O)NCCCN(C)C`, the Potency was 20 µM (active) in assay [1], 35.6 µM (active) in assay [3] and 13.8 µM (active) in assay [4].
For `N/C(=N\N=C\c1ccc(Cl)cc1)N/N=C/c1ccc(Cl)cc1`, the Potency in assay [1] was 2.19 µM (active); in assay [3], 3.63 µM (active); in assay [4], 2.39 µM (active).
As for `Cc1nc(-c2ccc3c(c2)CCN(CCC2CCC(NC(=O)/C=C/c4ccc(F)cc4)CC2)CC3)no1` (configuration not stated), the Potency result in assay [1], in assay [3] and in assay [5] was “inactive” throughout. Besides, the Potency in assay [4] was 0.873 µM (active).
As to `CCCCN(CCCC)C(=O)N(CCCC)CCCC`, the Potency entry in assay [1] and in assay [2] was “inactive” throughout. For the same molecule, in assay [5], the Potency is 5.03 µM (active).
Take `O=c1cccccc1O`: the Potency result in assay [1], in assay [3] and in assay [4] was “inactive” each time.
For the molecule `CCCCCCCC(=O)[O-].CCCCCCCC(=O)[O-].[Zn+2]`, the Potency entry in assay [1], in assay [2], in assay [4] and in assay [5] was “inactive” in each case.
